# Bioassay records as filed in PubChem.
# Shown are actives, neighbours in structure and some others; about 1.2% of the full set was active somewhere.
# Mtb betalactam – beta-lactam sensitization of Mtb H37Rv, H37Rv | M. tuberculosis H37Rv growth with meropenem, percent inhibition | inhibition, % at 25 µM | 330,000 tested, 0.27% active | AID 434955, 2010; call rule not given here;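 note: growth measured after seven days incubation then overnight dye step; 0% = bacteria only wells and 100% = bacteria with antibiotic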
# Sa RN4220 lethal – growth inhibition of S. aureus RN4220, primary screen, OD600. 16 h. inhibition, % (no concentration beside the values). 330,000 tested, 0.33% active. AID 1259311, 2017; in the data active = inhibition above about 85%;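 note: plate controls were untreated cells for no effect and reference antibiotic for full effect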
# PfHsp40 rescue – rescue of yeast from PfHsp40 toxicity, primary screen, S. cerevisiae, ATP luminescence | S. cerevisiae expressing PfHsp40, growth rescue | growth rescue, % at 12.5 µM | 340,000 tested, 0.68% active | AID 504582, 2011; in the data active = growth rescue above about 28%, passing the limit was not always enough; inconclusive = no clear call, values can overlap the other calls;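 note: yeast W303a lacking pdr1 and pdr3 grown in galactose medium; growth measured after three days at 30 °C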
# BH1578 lux ind – inducers of Vibrio cholerae quorum light production without autoinducers, primary screen, BH1578 luxS cqsA deficient, single point; V. cholerae BH1578 lux reporter, luminescence, 6 h; AID 588436, 2011; 350,000 tested, 0.16% active; activation, % at 18.7 µM; in the data active = activation mostly above about 9.7%, no sharp cut-off; inconclusive = no clear call, values can overlap the other calls; inactive = mostly below about 3.7%
# Sa ugtP lethal – growth inhibition of ugtP-null S. aureus, primary screen, RN4220 ugtP deletion, OD600; AID 1259309, 2017; 16 h; 330,000 tested, 0.54% active; growth inhibition, % (test concentration not listed); in the data active = growth inhibition above about 68%;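 note: plate controls were untreated wells for no effect and antibiotic for full effect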
# * hit, by the source's call; i = inactive; u = inconclusive; x = no result given; + = active, no number; ! = a repeat was not active.
SMILES,Mtb betalactam,Sa RN4220 lethal,PfHsp40 rescue,BH1578 lux ind,Sa ugtP lethal
CCOC1OC(C(=O)N2CCN(C)CC2)=CC(C2CC2)C1CCCO (stereo unspecified),x,0,x,x,-11
S=C(NCc1ccco1)Nc1ccc(Cl)c(Cl)c1,26,-6,36*,i,-19
CCCn1c(=O)c(C(=O)NNS(=O)(=O)c2ccc(NC(=O)OC)cc2)c(O)c2ccccc21,6,97*,1,-3,97*
NC(=O)c1ccc2c(=O)n3c(-c4cccs4)csc3nc2c1,-13,7,1,-2,88*
CCN(CC)S(=O)(=O)c1ccc(N2CCOCC2)c(NC(=O)C(=O)c2c(-c3ccccc3)cc3ccccn23)c1,7,21,130*,-1,-14
O=C(O)c1cccc(NS(=O)(=O)c2ccc3c(c2)C(=O)c2ccccc2C3=O)c1,-3,8,0,0,2
Clc1ccc(/C=C/c2nc3ccccc3[nH]2)c(Cl)c1,16,75,0,i,92*
COc1cccc(-c2nnc(NC(=O)c3ccccc3Br)o2)c1,90,9,0,0,11
COC(=O)c1ccc(C(O)C(C)C(=O)CC(=O)OC(C)(C)C)cc1 (stereo unspecified),x,5,x,x,-4
CCCCN(CC)S(=O)(=O)c1ccc(C(=O)Nc2nnc(CSC)o2)cc1,x,47,0,0,17
CN(C)CCN=Cc1c(O)n(Cc2ccc3c(c2)OCO3)c(=S)[nH]c1=O,-4,2,82*,-1,9
O=C(Nc1nnc(-c2ccc(Cl)cc2)o1)Nc1ccccc1Cl,32,68,0,-3,0
CC12CCC(O)CC1=CCC1C2CCC2(C)C(c3ccn[nH]3)CCC12 (stereo unspecified),x,-1,0,i,98*
NC(=O)C1CCOc2c(I)cc([N+](=O)[O-])cc2C(=O)NC(CO)C(=O)NCC(=O)N1 (stereo unspecified),x,6,x,x,-5
O=C(Nc1nnc(-c2ccc(Cl)cc2)o1)c1nc2ccccc2s1,96,100*,-2,0,99*
COC(=O)C1=C(c2ccccc2OCc2ccccc2)CC2CCC1N2C(=O)NC1CCN(Cc2ccccc2)CC1 (stereo unspecified),x,-2,x,x,4
O=S(=O)(NC1CCCCCC1)c1ccc(Br)s1,12,7,59*,i,-7
COc1ccc(-c2cc(=O)oc3c(C)c(O)ccc23)cc1,8,6,-1,-15,-6
CNC(=O)c1sc(N2N=C3/C(=C\c4ccccc4)CCCC3C2c2ccccc2)nc1C (stereo unspecified),x,4,0,-8,4
COc1ccc(-c2nnc(SCC(=O)Nc3ccccc3)n2C)cc1,-1,4,0,36*,-1
CCOc1ccc(NCc2cc3c(C(C)(C)C)nn(-c4ccccc4)c3[nH]c2=O)cc1,97,-6,43*,0,23
C[C@@]12C(=O)N(c3cccc(F)c3)C(=O)N1C1c3ccccc3OCC1C2c1ccccc1 (stereo partly specified),x,0,x,x,1
CCC(C)n1ncn(-c2ccc(N3CCN(c4ccc(OCC5COC(Cn6cncn6)(c6ccc(Cl)cc6Cl)O5)cc4)CC3)cc2)c1=O (stereo unspecified),1,2,181*!,i,-11
CC1(C)OC(=CC=Nc2ccccc2)C=C(c2ccccc2)O1,x,5,x,x,-10
COc1cc(=O)n(C)c2ccccc12,6,5,1,21*,12
SMILES,Mtb betalactam,Sa RN4220 lethal,PfHsp40 rescue,BH1578 lux ind,Sa ugtP lethal
O=[N+]([O-])c1ccc(Sc2nc3ccccc3o2)c([N+](=O)[O-])c1,u,25,1,-1,52
CC(=O)c1cccc(NC(=O)CSc2ccc(-c3ccccn3)nn2)c1,100,-1,-1,0,6
C=CCn1c(O)c(C2=c3ccccc3=NC2=O)c2ccccc21,100,97*,-1,-1,98*
CN1c2ccsc2C(=NNc2ccc(F)cc2)CS1(=O)=O,x,83,x,x,100*
O=C(NN=Cc1cccn1-c1ccc(O)cc1)c1cccc2ccccc12,x,1,x,x,-3
CC1OC(OC2C=C3CCC4C(CC[C@]5(C)C(c6ccc(=O)oc6)CC[C@]45O)[C@@]3(C)CC2)C(O)C(O)C1O (stereo partly specified),x,3,x,x,-13
CCOCCCNC(=O)C1(O)c2cc(Br)ccc2NC(=O)N1c1ccc(OCC)cc1 (stereo unspecified),0,-4,51*,-1,-3
COc1ccc(C(=O)NNC(=S)NC(=O)c2ccc(F)cc2)cc1Br,95,81,x,4,85*
CN(CCO)c1cc(Sc2nc3ccccc3s2)c2nonc2c1[N+](=O)[O-],u,57,1,-2,88*
CCn1c(SCC(=O)NC(C)C)nnc1-c1cccs1,1,x,0,17*,x
S=C(NCCc1ccccc1)NC1CCCCCC1,1,0,88*,i,1
CC(c1ccc2c(c1)OCO2)n1c(=S)[nH]c2ccccc2c1=O (stereo unspecified),4,-15,75*,i,-44
CCc1ccc(C(=O)OCC(=O)N2CCCCCC2)cc1,1,2,0,3,10
CC(=O)NC1=NN(C(C)=O)C(c2cccs2)S1 (stereo unspecified),1,4,40*,0,-1
Nc1ccc(N=Nc2ccccc2)c(N)n1,2,5,6,i,-4
CC(C)NC(=O)N(C)CC1Oc2ccc(NC(=O)Nc3ccccc3)cc2C(=O)N(C(C)CO)CC1C (stereo unspecified),x,2,x,x,-2
CCCOC(=O)c1ccc(Oc2cn[nH]c2-c2ccc(OCC)cc2O)cc1,-2,-14,11,0,0
Cc1cccc(C(=O)OC2C(Cc3ccccc3)NS(=O)(=O)C3CC4C=C[C@]23O4)c1 (stereo partly specified),x,8,x,x,2
CCc1nc2ccccc2n1CC1CC1(Cl)Cl (stereo unspecified),-4,9,56*,i,0
C=C(C)CNC(=S)NNC(=O)CCn1c2cc(Cl)ccc2c2ccc(Cl)cc21,0,7,3,0,-18
CC(=NNC(=O)c1cc(-c2cccc(OC(C)C)c2)nc2ccccc12)c1cccnc1,x,1,x,x,10
C=CCN1c2ccccc2[C@]23CC(C(=O)OC)N(C(=O)CC(C)C)C2=NC(C(=O)OC)=C(C(=O)OC)C13 (stereo partly specified),x,-4,x,x,3
S=C(NCCc1ccc(Cl)cc1)NC1CCCC1,-2,4,17,i,-3
CCOC(=O)C1CCN(C(=O)c2cc3c(OC)c(OC)c(OC)cc3[nH]2)CC1,-3,2,1,-8,1
COc1ccc(Cn2ccc(=O)c(Cc3c(Cl)cccc3Cl)c2C)cc1,2,98*,2,-1,98*
Cc1noc(C)c1NC(=O)Nc1ccc2c(c1)C(=O)N(C(C)CO)CC(C)C(CN(C)S(C)(=O)=O)O2 (stereo unspecified),x,7,x,x,-1
